Assay results as given in PubChem BioAssay (Tox21).
Inconclusive results are not listed. The source made the active and inactive calls. Unless noted, calls follow the shape of the dose curve; as a rule, active = well fitted curve in the direction sought with a large enough effect in the repeat runs; inconclusive = weak or mixed curves; inactive = no such curve, though single readings can be large; an effect the other way counts as inactive or inconclusive.

Experiments:
[1] = qHTS assay to identify small molecule antagonists of the estrogen receptor alpha (ER-alpha) signaling pathway using the BG1 cell line in the presence of 0.1 nM 17-beta-estradiol - cell viability counter screen (AID 1259241); also: nearly all actives have a fitted effect of over 40% in size
Procedure, shortened: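 In this screen, hormone-deprived VM7Luc4E2 cells were seeded at 4,000 per well, dosed with compound and 0.1 nM estradiol final, and incubated 22 hr at 37C and 5% CO2; fluorogenic live-cell protease signal reported viability.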

[2] = qHTS assay to identify small molecule antagonists of the androgen receptor (AR) signaling pathway using the MDA cell line in the presence of 0.5 nM R1881 - cell viability counter screen (AID 1259242); also: nearly all actives have a fitted effect of over 45% in size
Procedure, shortened: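 MDA-kb2 cells (MMTV-luciferase, AR/GR responsive) were treated with compounds plus 0.5 nM R1881 (final) for 16 hr at 37C, 0% CO2. Viability was then read in the same wells as live-cell protease fluorescence (CellTiter-Fluor, 30 min).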

[3] = qHTS assay to identify small molecule HDAC inhibitors (AID 1259364); also: nearly all actives have a fitted effect of over 45% in size; also: potency is read from the fitted curve at half-maximal effect; as to activity change, negative = inhibition: top concentration of the series differs between compounds
Procedure, shortened: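 Wild-type HCT-116 cells, plated overnight at 37 C, exposed to compounds 2 hr at 37 C; luminogenic HDAC-Glo substrate then added 30 min at room temperature. Luminescence reports relative endogenous class I/II HDAC activity.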

[4] = qHTS assay to identify small molecule HDAC inhibitors - cell viability counter screen (AID 1259365); also: series mostly up to about 92 µM; nearly all actives have a fitted effect of over 50% in size
Procedure, shortened: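 Measured quantity is CellTiter-Glo luminescence from wild-type HCT-116 cells after compound incubation of 2hr at 37C, 5% CO2; reagent developed 30min at room temperature.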

[5] = qHTS assay to identify small molecule agonists of the sonic hedgehog signaling (Shh) pathway - cell viability counter screen (AID 1259366); also: nearly all actives have a fitted effect of over 50% in size
Procedure, shortened: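 In quantitative high-throughput format, 3T3 Gli1-Luc cells were exposed to compounds for 24hr and multiplexed for viability using CellTiter-Fluor, incubated 1hr at 37C before the fluorescence read.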

[6] = qHTS assay to identify small molecule antagonists of the sonic hedgehog signaling (Shh) pathway - cell viability counter screen (AID 1259367); also: nearly all actives have a fitted effect of over 55% in size; also: potency is read from the fitted curve at half-maximal effect
Procedure, shortened: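 NIH/3T3-derived Gli1-Luc reporter cells, 2,000/well, plated 4 hr before compound addition, then stimulated with conditioned medium for 24 hr at 37C. Viability measured in the same wells by CellTiter-Fluor fluorescence, reagent added at 23 hr for 1 hr.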

[7] = qHTS assay to identify small molecule agonists of the sonic hedgehog signaling (Shh) pathway (AID 1259368; calls by dose curve;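 also: NIH/3T3-derived 3T3Gli1-Luc cells carrying a stable Gli1-driven firefly luciferase reporter; series mostly up to about 92 µM; nearly all actives have a fitted effect of over 15% in size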)
Procedure, shortened: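 NIH/3T3-derived 3T3Gli1-Luc cells with stably integrated Gli1-driven firefly luciferase, 2,000 cells/well, compounds added after 4 hr. Incubated 24 hr at 37C, 5% CO2; luminescence read after 30 min with luciferase reagent at room temperature.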

[8] = qHTS assay to identify small molecule phospholipidosis (PLD) inducers (AID 1259344; active = well fitted curve in the direction sought with a large enough effect; an effect the other way counts as inactive or inconclusive)
Procedure, shortened: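 HepG2 cells, 900/well, treated with compound plus LipidTOX Red for 24 h at 37 C; amiodarone positive and DMSO negative controls. Fixed with paraformaldehyde/Hoechst, then high-content imaging scored LipidTOX pit count and integrated intensity per well and per cell.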

[9] = molecular target: Androgen receptor (Homo sapiens) (UniProt P10275); assay: qHTS assay to identify small molecule antagonists of the androgen receptor (AR) signaling pathway using the MDA cell line in the presence of 0.5 nM R1881 (AID 1259243); also: nearly all actives have a fitted effect of over 50% in size
Chain of Androgen receptor (Homo sapiens) (P10275 whole entry, looked up): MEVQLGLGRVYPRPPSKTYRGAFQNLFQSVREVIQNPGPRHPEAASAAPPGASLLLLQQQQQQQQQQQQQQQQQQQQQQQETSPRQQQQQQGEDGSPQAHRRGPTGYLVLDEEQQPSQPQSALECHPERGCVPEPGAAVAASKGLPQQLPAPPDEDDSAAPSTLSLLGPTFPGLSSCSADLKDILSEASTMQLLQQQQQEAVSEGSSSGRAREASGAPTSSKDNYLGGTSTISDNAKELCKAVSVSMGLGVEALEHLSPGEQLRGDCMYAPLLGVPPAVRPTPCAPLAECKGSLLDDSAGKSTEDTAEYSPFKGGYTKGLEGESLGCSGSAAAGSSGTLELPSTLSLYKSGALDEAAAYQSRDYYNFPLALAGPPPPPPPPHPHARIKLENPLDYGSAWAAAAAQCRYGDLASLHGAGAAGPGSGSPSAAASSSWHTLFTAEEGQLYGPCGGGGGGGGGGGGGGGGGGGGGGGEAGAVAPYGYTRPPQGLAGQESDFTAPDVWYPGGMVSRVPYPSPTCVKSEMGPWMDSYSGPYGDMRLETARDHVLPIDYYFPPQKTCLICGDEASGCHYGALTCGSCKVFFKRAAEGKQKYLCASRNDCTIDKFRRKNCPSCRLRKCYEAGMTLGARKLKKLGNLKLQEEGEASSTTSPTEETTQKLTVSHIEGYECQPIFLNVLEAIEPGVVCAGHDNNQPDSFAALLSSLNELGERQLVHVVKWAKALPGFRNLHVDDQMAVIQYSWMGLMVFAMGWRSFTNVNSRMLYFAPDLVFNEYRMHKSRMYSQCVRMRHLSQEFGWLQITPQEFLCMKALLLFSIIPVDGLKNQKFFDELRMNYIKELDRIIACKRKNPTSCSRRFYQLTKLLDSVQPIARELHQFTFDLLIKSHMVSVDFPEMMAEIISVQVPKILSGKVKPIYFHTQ
Procedure, shortened: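 MDA-kb2 cells (MMTV-luciferase, responsive to AR and GR) at 3,000/well, rested 5 h at 37C, 0% CO2, then given compounds plus 0.5 nM R1881 (final) for 16 hr. Luciferase read with ONE-Glo after 30 min at room temperature.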

[10] = molecular target: Estrogen receptor (Homo sapiens) (UniProt P03372); assay: qHTS assay to identify small molecule antagonists of the estrogen receptor alpha (ER-alpha) signaling pathway using the BG1 cell line in the presence of 0.1 nM 17-beta-estradiol (AID 1259244); also: nearly all actives have a fitted effect of over 50% in size
Chain of Estrogen receptor (Homo sapiens) (P03372 whole entry, looked up): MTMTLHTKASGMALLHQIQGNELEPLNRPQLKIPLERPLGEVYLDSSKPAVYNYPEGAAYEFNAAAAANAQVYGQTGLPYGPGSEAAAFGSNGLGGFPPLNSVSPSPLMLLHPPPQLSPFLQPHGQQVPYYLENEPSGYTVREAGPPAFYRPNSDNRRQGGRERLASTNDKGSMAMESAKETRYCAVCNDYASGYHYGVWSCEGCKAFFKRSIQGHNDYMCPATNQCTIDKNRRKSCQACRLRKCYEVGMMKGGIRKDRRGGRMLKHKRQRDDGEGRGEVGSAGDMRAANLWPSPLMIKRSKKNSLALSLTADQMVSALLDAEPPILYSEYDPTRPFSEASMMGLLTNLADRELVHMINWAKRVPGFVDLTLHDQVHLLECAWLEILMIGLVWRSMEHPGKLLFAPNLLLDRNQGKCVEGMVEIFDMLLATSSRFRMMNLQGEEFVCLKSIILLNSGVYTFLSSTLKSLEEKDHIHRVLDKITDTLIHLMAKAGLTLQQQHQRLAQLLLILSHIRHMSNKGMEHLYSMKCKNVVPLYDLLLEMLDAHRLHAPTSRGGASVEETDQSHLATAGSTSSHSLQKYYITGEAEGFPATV
Procedure, shortened: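 VM7Luc4E2 cells (endogenous full-length ER-alpha, 4×ERE-luciferase), kept 5 days in phenol red-free, charcoal-stripped FBS medium; 4,000 cells/well. Compounds added with 0.1 nM (final) 17beta-estradiol, 22 hr at 37C; luminescence read with ONE-Glo after 30 min.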
% is scaled to controls: 0 for no effect and ±100 for the full control effect.

CNC(=O)Oc1cc(C)c(N(C)C)c(C)c1
inactive: outcome [1] | Potency [2] | Potency [3] | outcome [4] | Potency [5]

ClCCCCl
inactive: outcome [1] | Potency [2] | Potency [3] | outcome [4] | Potency [5] | Potency [6]

ClCCCCCCCl
inactive: outcome [1] | Potency [2] | Potency [3] | outcome [4] | Potency [5] | Potency [6]

CCOC(=O)C(Cl)Cc1cc(-n2nc(C)n(C(F)F)c2=O)c(F)cc1Cl (configuration not stated)
inactive: outcome [1] | Potency [2] | Potency [3] | outcome [4] | Potency [5] | Potency [6] | outcome [7]

CN(CCO)CCO
inactive: outcome [1] | Potency [2] | Potency [3] | outcome [4] | Potency [5] | Potency [6]

CCC(=O)c1ccc(Cl)cc1
inactive: outcome [1] | Potency [2] | Potency [3] | outcome [4] | Potency [5] | Potency [6] | outcome [7]

CC(=O)OCC1=C(C(=O)O)N2C(=O)[C@@H](N)[C@H]2SC1
inactive: activity change, negative = cytotoxicity [1] 4.49% [at 19 µM] | viability change, negative = cytotoxic [2] 4.78% [at 19 µM] | Potency [8] | activity change, negative = inhibition [3] -0.068% [at 19 µM] | activity change, negative = cytotoxicity [4] 0.172% [at 19 µM] | viability change, negative = cytotoxic [5] 1.92% [at 19 µM] | viability change, negative = cytotoxic [6] 0.909% [at 19 µM] | activity change [7] 0.594% [at 18.9 µM]

CC(C)[C@]12CC(=O)[C@H](C)[C@H]1C2
inactive: outcome [1] | Potency [2] | Potency [3] | outcome [4] | Potency [5] | Potency [6]

CON(C)C(=O)Nc1ccc(Br)cc1
active: Potency [3] 24.3 µM
inactive: outcome [1] | Potency [2] | outcome [4] | Potency [5]

NC(=O)OCCCc1ccccc1
inactive: outcome [1] | Potency [2] | Potency [8] | Potency [3] | outcome [4] | Potency [5] | Potency [6] | outcome [7]

CC(C)c1ccc(O)cc1
inactive: outcome [1] | Potency [2] | Potency [3] | outcome [4] | Potency [5] | Potency [6] | outcome [7]

CCCC(C)C1(CC)C(=O)N=C(S)NC1=O (configuration not stated)
inactive: outcome [1] | Potency [2] | Potency [8] | Potency [3] | outcome [4] | Potency [5] | Potency [6] | outcome [7]

CCCCCCC(=O)CCCCCC/C=C/C[C@@H](O)[C@H](O)[C@@](N)(CO)C(=O)O
inactive: activity change, negative = cytotoxicity [1] 7.82% [at 19 µM] | viability change, negative = cytotoxic [2] 8.38% [at 19 µM] | Potency [8] | activity change, negative = inhibition [3] 6.81% [at 19 µM] | activity change, negative = cytotoxicity [4] -0.234% [at 19 µM] | viability change, negative = cytotoxic [5] 4.09% [at 19 µM] | viability change, negative = cytotoxic [6] -0.502% [at 19 µM] | activity change [7] -0.137% [at 18.9 µM]

CC(=NC#N)N(C)Cc1ccc(Cl)nc1
inactive: outcome [1] | Potency [2] | Potency [3] | outcome [4] | Potency [5] | Potency [6] | outcome [7]

[P]#[In]
inactive: outcome [1] | Potency [2] | Potency [3] | outcome [4] | Potency [5] | Potency [6] | outcome [7]

C=C1CC[C@@]2(O)[C@H]3Cc4ccc(O)c5c4[C@@]2(CCN3CC2CC2)[C@H]1O5
inactive: outcome [1] | Potency [2] | Potency [8] | Potency [3] | outcome [4] | Potency [5] | Potency [6] | outcome [7]

N#CN=C1SCCN1Cc1ccc(Cl)nc1
inactive: outcome [1] | Potency [2] | Potency [3] | outcome [4] | Potency [5] | Potency [6] | outcome [7]

CC(C)(C)NC[C@H](O)c1ccc(O)cc1Cl
inactive: outcome [1] | Potency [2] | Potency [8] | Potency [3] | outcome [4] | Potency [5] | Potency [6] | outcome [7]

COc1ccc(CN2CCNCC2)c(OC)c1OC
inactive: outcome [1] | Potency [2] | Potency [8] | Potency [3] | outcome [4] | Potency [5] | Potency [6] | outcome [7]

CC1=C2[C@H]3OC(=O)[C@@H](C)[C@@H]3CC[C@@]2(C)C=CC1=O
inactive: outcome [1] | Potency [2] | Potency [8] | Potency [3] | outcome [4] | Potency [5] | Potency [6] | outcome [7]

Cc1ccc2cc(C)ccc2c1
inactive: outcome [1] | Potency [2] | Potency [3] | outcome [4] | Potency [5] | Potency [6] | outcome [7]

N#CC(Br)(Br)C(N)=O
inactive: outcome [1] | Potency [2] | Potency [3] | outcome [4] | Potency [5] | outcome [7]
active: Potency [6] 54.5 µM

CC#Cc1cc(C)nc(Nc2ccccc2)n1
inactive: outcome [1] | Potency [2] | outcome [4] | Potency [5] | Potency [6]

CNC(=O)O/N=C(/CSC)C(C)(C)C
inactive: Potency [2] | Potency [9] | Potency [10] | Potency [3] | outcome [4] | Potency [5] | Potency [6] | outcome [7]

O=C1CCCCC1Cl (configuration not stated)
inactive: outcome [1] | Potency [2] | Potency [3] | outcome [4] | Potency [5] | outcome [7]

O=CCCl
inactive: outcome [1] | Potency [2] | Potency [3] | outcome [4] | Potency [5] | Potency [6] | outcome [7]

CC(C)C(C)(N)C#N (configuration not stated)
inactive: outcome [1] | Potency [2] | Potency [3] | outcome [4] | Potency [5] | Potency [6] | outcome [7]

CCOC(=O)COc1ccc(Cl)cc1Cl
inactive: outcome [1] | Potency [2] | Potency [3] | outcome [4] | Potency [5] | Potency [6] | outcome [7]

CCNP(=S)(OC)O/C(C)=C/C(=O)OC(C)C (configuration not stated)
inactive: outcome [1] | Potency [2] | outcome [4] | Potency [5] | Potency [6]

CCOC(=O)C(SP(=S)(OC)OC)c1ccccc1 (configuration not stated)
inactive: outcome [1] | Potency [2] | Potency [3] | outcome [4] | Potency [5] | outcome [7]

CCOP(=S)(OCC)Oc1ccc(Cl)cc1Cl
inactive: outcome [1] | Potency [2] | Potency [3] | outcome [4] | Potency [5] | Potency [6] | outcome [7]

COc1cccc([C@@]2(O)CCCC[C@@H]2CN(C)C)c1
inactive: Potency [2] | Potency [9] | Potency [10] | Potency [8] | Potency [3] | Potency [5] | Potency [6] | outcome [7]

O=C(O)CBr
inactive: outcome [1] | Potency [2] | Potency [3] | outcome [4] | Potency [5] | Potency [6] | outcome [7]

CCN1CCCC1CNC(=O)C(O)(c1ccccc1)c1ccccc1 (configuration not stated)
inactive: outcome [1] | Potency [2] | Potency [3] | outcome [4] | Potency [5] | Potency [6] | outcome [7]

COc1ccccc1OC
inactive: outcome [1] | Potency [2] | Potency [3] | outcome [4] | Potency [5] | Potency [6] | outcome [7]

CC(Cl)(Cl)Cl
inactive: outcome [1] | Potency [2] | Potency [3] | outcome [4] | Potency [5] | outcome [7]

N=C(N)[Se]
inactive: outcome [1] | Potency [2] | Potency [3] | outcome [4] | Potency [5] | Potency [6] | outcome [7]

O=C(O)C(Cl)Br (configuration not stated)
inactive: outcome [1] | Potency [2] | Potency [3] | outcome [4] | Potency [5] | Potency [6] | outcome [7]

CCN[C@H](C)Cc1cccc(C(F)(F)F)c1
inactive: Potency [2] | Potency [10] | Potency [8] | Potency [3] | outcome [4] | Potency [5] | Potency [6]

CCCCCCCCBr
inactive: outcome [1] | Potency [2] | Potency [3] | outcome [4] | Potency [5] | Potency [6] | outcome [7]

C=CC(=O)OCCN(C)C
inactive: outcome [1] | Potency [2] | Potency [3] | outcome [4] | Potency [5] | Potency [6] | outcome [7]

CCC1(c2ccccc2)C(=O)N(COC)C(=O)N(COC)C1=O
inactive: Potency [2] | Potency [9] | Potency [8] | Potency [3] | outcome [4] | Potency [5]

CCN(CCO)CCO
inactive: outcome [1] | Potency [2] | Potency [3] | outcome [4] | Potency [5] | Potency [6] | outcome [7]

O=[N+]([O-])c1cccc(CCl)c1
inactive: outcome [1] | Potency [2] | Potency [3] | outcome [4] | Potency [5] | outcome [7]

CC(C)(C)C(=O)C(Cl)Cl
inactive: outcome [1] | Potency [2] | Potency [3] | outcome [4] | Potency [5] | outcome [7]
